# Source: the supplement of paper PMC6555819
# Key:
# Assay in all cases: PBM binding z-score (relative to random genomic background probes); higher = stronger binding; sequences stand for … in GC…GCGATTGACAGCGTAGAATGAAGG
# [1] = tested on: RARb homodimer (NR concentration 270 nM)
# How it was run: (§1)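 Regression normalization was applied to scanned fluorescence from custom Agilent 4×180K protein-binding microarrays. Before scanning, arrays were incubated 1 h with ligand-free nuclear receptor dimers, and binding was detected with antibodies against each partner (one per run). Binding z-scores use the random background probes as reference.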
# [2] = tested on: RARg:RXRa (NR concentration 270 nM, RXRa partner concentration 90 nM)
# How it was run: as §1
# [3] = tested on: RARg homodimer (NR concentration 270 nM)
# How it was run: as §1
# [4] = tested on: RXRa DBDmut IVT, anti-RXR (DBD mutation: RXRa K156A/R161A, NR concentration 90 nM)
# How it was run: as §1
# [5] = tested on: RXRa homodimer (NR concentration 180 nM)
# How it was run: as §1
# [6] = tested on: THRa:RXRa (NR concentration 90 nM, RXRa partner concentration 90 nM)
# How it was run: as §1
# [7] = tested on: THRa homodimer (NR concentration 90 nM)
# How it was run: as §1
# [8] = tested on: VDR homodimer (NR concentration 270 nM)
# How it was run: as §1
Sequence,PBM binding z-score [1],PBM binding z-score [2],PBM binding z-score [3],PBM binding z-score [4],PBM binding z-score [5],PBM binding z-score [6],PBM binding z-score [7],PBM binding z-score [8]
GCTGCTAGGTCACGTTGGTCAGCTAACGGGTACG,3.68,4.37,5.6,1.5,3.09,3.38,1.79,0.836
GCAGACAGGTGAAACGCAGGTAACCCAGGGTGGC,0.0682,1.01,0.468,-1.51,0.96,1.52,-0.636,-1.22
TCAGACAGGGGAAGGTAACTCAGGTACGCAGTCG,0.725,0.0159,-0.128,1.16,0.547,1.38,1.02,0.491
ATACCAAGGTGATAGTGAGGTCGTTGATACTAAC,1.84,2.12,0.961,0.897,1.84,3.3,2.49,3.15
CCAGACAGGTGAGAAGGAAACTCAGCCTCGATTA,-0.0325,0.209,0.469,-0.203,0.154,-0.307,0.13,-0.0277
TCGAGTAGGTTACCAATCGGGCATTCAGCTTTCT,0.187,1.32,0.199,-0.0305,0.304,-0.223,-1.47,-1.01
TCGACTAGGTTAGTCGGGGCATTCAGCCAACATA,0.379,-0.0311,-0.0411,0.284,-0.049,1.1,-0.279,0.492
TCGAGTAGGTTAGTCGGGGCATTCCGCCAACATA,0.291,-0.0295,-0.243,0.165,0.00868,1.05,-0.473,-0.0294
ATGTGTAGGTTAAGGGTCATTCAGGTTGGTTCGC,4.06,4.95,3.99,2.14,6.33,3.69,2.32,5.37
TCACATAGGTAAACAGGTGAAAGTCCGTAAGTTA,0.832,0.608,0.415,0.731,1.12,0.714,0.454,0.318
TCATATAGGTAAACAGGTGAAAGTTCGTAAGTTA,1.49,1.11,0.601,1.62,2.31,1.4,0.587,1.55
ATCTCTAGGTAAAGATAGGTCAGTGAATGCAAAT,2.4,1.84,1.85,0.189,1.2,2.02,0.451,0.412
GGAACTAGGGCAAGTTGATAGCAGAGTTTGATGG,1.11,0.675,1.21,1.07,0.0337,0.0165,-0.214,0.251
GCTTACGGGTCAAGGGTTATAGCATGAATAGAAT,3.07,5.54,4.39,1.86,7.3,3.14,0.219,0.975
GGAACGAGTGCAAAGTTGATAGCATCTGTCGACG,-0.159,0.335,0.145,3.22,0.874,-0.385,-0.711,1.88
GCTGCTAGGTCAGGTCGGTCAGCTAACGGGTACG,3.44,3.03,4.28,0.46,1.23,2.48,0.932,0.733
TGAATGAGGTTAAGGATCAGGGAACGTGGCGTCG,0.892,1.97,1.38,0.394,2.62,2.49,0.88,0.15
AGAATGAGGTTATTAAGATCATGGAATTGCGGTC,0.78,1.25,0.948,1.87,1.73,2.17,0.524,1.5
CCGAATGGGGCAGAAAGGTTACCATACCATCCGG,2.38,1.8,1.36,-0.766,1.91,1.07,-0.641,-0.0198
GCTGCTAGGTCAAGTTGGTCAGCTAACGGGTACG,3.78,4.49,5.42,1.81,3.03,2.96,1.13,0.704
ACTTACGGGTCAACGAGGTTATAGCACGCGTATA,3.53,5.57,5.3,2.71,6.39,4.01,1.25,3.96
TCTTGTAGATCAAGCAGGTTCAGAAAGCCTGAGT,-0.055,-0.213,-0.414,0.872,0.0665,0.613,-0.659,2.13
TCTTGTAGATCAATAGAGGTTACGAAAGTGCGCT,1.7,1.05,0.657,0.65,1.54,2.75,0.12,0.507
CCTTACGGGTCACTGACAGGATATAGCATTTGGA,2.9,4.97,4.62,1.76,5.05,2.62,0.268,0.961
AGAGCGAGGGCAATGAGTTGATAGCACGGGTGGC,0.903,1.19,1.31,1.48,0.736,0.613,-0.514,2.82
CCTATTAGTTGACCATAAGGGCAAGCGAAGCTCG,1.9,0.986,1.05,0.414,0.645,1.75,1.08,0.847
ATATGTAGGTTAGATGGGGTCATTCAGACTAGGC,3.8,4.06,2.93,2.39,5.63,5.15,3.28,5.95
CGAACTAGGTCAGAACAGGATAGTGAAGGATGAT,1.64,2.44,3.17,0.707,1.34,2.39,0.235,0.187
